# Article PMC5540273 (PLoS ONE, 2017)
# Values joined by “and” are separate entries in the source; they are usually repeats but may differ in a detail not shown here. Identical values can stand only once. Like-named read-outs stand apart in the source and are kept apart here.
# How the values were obtained:
# BMPR1A = conditions: n = 1
# BMPR1B = conditions: concentration: 1 μM, replicates: in singlicate; n = 1
# BMPR2 = conditions: n = 1
# BMX = conditions: n = 1
# BRAF = conditions: n = 1
# BRK = tested on: T1, BRK; conditions: n = 1
# T1 construct: gene PTK6
# BRSK1 = conditions: n = 1
# BRSK2 = conditions: n = 1
# BTK = conditions: concentration: 1 μM, replicates: in singlicate; n = 1
# BUB1 = conditions: n = 1
# CAMK1B = conditions: n = 1
# CAMK1D = conditions: n = 1
# CAMK1G = conditions: n = 1
# CAMK1 = conditions: n = 1
# CAMK2A = conditions: concentration: 1 μM, replicates: in singlicate; n = 1
# CAMK2B = conditions: concentration: 1 μM, replicates: in singlicate; n = 1
# CAMK2D = conditions: n = 1
# CAMK2G = conditions: n = 1
# CAMK4 = conditions: concentration: 1 μM, replicates: in singlicate; n = 1
# CAMKK1 = conditions: concentration: 1 μM, replicates: in singlicate; n = 1
# [1] = concentration: 1 μM, replicates: in singlicate
# [2] = concentration: 1 μM,replicates: in singlicate, 1 µM
# 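Note: KINOMEscan kinase panel screen.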
compound,measurement,setting,value
C[C@@H]1CCCCN1c1cc(-c2ccc3c(N)n[nH]c3c2)nc(N)n1 [GSK2258759],%Inh,BMPR1A; [1],0%
same,%Inh,BMPR1B,0%
same,%Inh,BMPR2; [1],0%
same,%Inh,BMX; [1],12%
same,%Inh,BRAF; [1],0%
same,%Inh,BRK; [1],11%
same,%Inh,BRSK1; [1],0%
same,%Inh,BRSK2; [1],0%
same,%Inh,BTK,0%
same,%Inh,BUB1; [1],0%
same,%Inh,CAMK1B; [1],0%
same,%Inh,CAMK1D; [1],15%
same,%Inh,CAMK1G; [1],0%
same,%Inh,CAMK1; [1],9%
same,%Inh,CAMK2A,0%
same,%Inh,CAMK2B,0%
same,%Inh,CAMK2D; [1],1%
same,%Inh,CAMK2G; [1],28%
same,%Inh,CAMK4,0%
same,%Inh,CAMKK1,8%
O=c1cc(N2CCOCC2)nc2n(Cc3cccc(Cl)c3Cl)ccn12 [GSK2286295],%Inh,BMPR1A; [1],0%
same,%Inh,BMPR1B,0%
same,%Inh,BMPR2; [1],0%
same,%Inh,BMX; [1],25%
same,%Inh,BRAF; [1],0%
same,%Inh,BRK; [1],8%
same,%Inh,BRSK1; [1],13%
same,%Inh,BRSK2; [1],0%
same,%Inh,BTK,0%
same,%Inh,BUB1; [1],0%
same,%Inh,CAMK1B; [1],8%
same,%Inh,CAMK1D; [1],18%
same,%Inh,CAMK1G; [1],0%
same,%Inh,CAMK1; [1],14%
same,%Inh,CAMK2A,0%
same,%Inh,CAMK2B,0%
same,%Inh,CAMK2D; [1],5%
same,%Inh,CAMK2G; [1],9%
same,%Inh,CAMK4,0%
same,%Inh,CAMKK1,14%
Cc1cccc(-c2nc(-c3ccc(S(C)(=O)=O)cc3)sc2-c2ccnc(NCCc3ccccc3)c2)c1,%Inh,BMPR1A; [1],27%
same,%Inh,BMPR1B,6%
same,%Inh,BMPR2; [1],1%
same,%Inh,BMX; [1],0%
same,%Inh,BRAF; [1],95.8%
same,%Inh,BRK; [1],0%
same,%Inh,BRSK1; [1],3%
same,%Inh,BRSK2; [1],0%
same,%Inh,BTK,0%
same,%Inh,BUB1; [1],24%
same,%Inh,CAMK1B; [1],0%
same,%Inh,CAMK1D; [1],0%
same,%Inh,CAMK1G; [1],16%
same,%Inh,CAMK1; [1],31%
same,%Inh,CAMK2A,0%
same,%Inh,CAMK2B,0%
same,%Inh,CAMK2D; [1],7%
same,%Inh,CAMK2G; [1],9%
same,%Inh,CAMK4,0%
same,%Inh,CAMKK1,13%
Cc1nnc(-c2ccc3occ(-c4ccc(S(C)=O)cc4)c3c2)[nH]1 (stereo not shown),%Inh,BMPR1A; [1],11%
same,%Inh,BMPR1B,37%
same,%Inh,BMPR2; [1],26%
same,%Inh,BMX; [1],0%
same,%Inh,BRAF; [1],2%
same,%Inh,BRK; [1],0%
same,%Inh,BRSK1; [1],38%
same,%Inh,BRSK2; [1],0%
same,%Inh,BTK,0%
same,%Inh,BUB1; [1],26%
same,%Inh,CAMK1B; [1],1%
same,%Inh,CAMK1D; [1],15%
same,%Inh,CAMK1G; [1],23%
same,%Inh,CAMK1; [1],9%
same,%Inh,CAMK2A,4%
same,%Inh,CAMK2B,12%
same,%Inh,CAMK2D; [1],10%
same,%Inh,CAMK2G; [1],12%
same,%Inh,CAMK4,0%
same,%Inh,CAMKK1,14%
Cc1cccc(-c2cc(Nc3ccncc3)c3ccccc3n2)n1 [GSK223675],%Inh,BMPR1A; [1],0%
same,%Inh,BMPR1B,0%
same,%Inh,BMPR2; [1],0%
same,%Inh,BMX; [1],1%
same,%Inh,BRAF; [1],0%
same,%Inh,BRK; [1],0%
same,%Inh,BRSK1; [1],0%
same,%Inh,BRSK2; [1],0%
same,%Inh,BTK,0%
same,%Inh,BUB1; [1],0%
same,%Inh,CAMK1B; [1],25%
same,%Inh,CAMK1D; [1],26%
same,%Inh,CAMK1G; [1],6%
same,%Inh,CAMK1; [1],17%
same,%Inh,CAMK2A,0%
same,%Inh,CAMK2B,0%
same,%Inh,CAMK2D; [1],20%
same,%Inh,CAMK2G; [1],26%
same,%Inh,CAMK4,0%
same,%Inh,CAMKK1,12%
COc1ccc2nc(-c3cccc(C)n3)nc(Nc3ccncc3)c2c1 [GSK204919],%Inh,BMPR1A; [1],0%
same,%Inh,BMPR1B,0%
same,%Inh,BMPR2; [1],0%
same,%Inh,BMX; [1],27%
same,%Inh,BRAF; [1],0%
same,%Inh,BRK; [1],8%
same,%Inh,BRSK1; [1],4%
same,%Inh,BRSK2; [1],0%
same,%Inh,BTK,0%
same,%Inh,BUB1; [1],38%
same,%Inh,CAMK1B; [1],0%
same,%Inh,CAMK1D; [1],2%
same,%Inh,CAMK1G; [1],0%
same,%Inh,CAMK1; [1],5%
same,%Inh,CAMK2A,0%
same,%Inh,CAMK2B,0%
same,%Inh,CAMK2D; [1],0%
same,%Inh,CAMK2G; [1],3%
same,%Inh,CAMK4,0%
same,%Inh,CAMKK1,0%
COc1ccc(Nc2nccc(-c3cccc(NC(=O)c4cc5cc(F)ccc5[nH]4)c3)n2)cc1 [GSK1229782],%Inh,BMPR1A; [1],10%
same,%Inh,BMPR1B,0%
same,%Inh,BMPR2; [1],15%
same,%Inh,BMX; [1],16%
same,%Inh,BRAF; [1],0%
same,%Inh,BRK; [1],22%
same,%Inh,BRSK1; [1],4%
same,%Inh,BRSK2; [1],12%
same,%Inh,BTK,31%
same,%Inh,BUB1; [1],64%
same,%Inh,CAMK1B; [1],0%
same,%Inh,CAMK1D; [1],20%
same,%Inh,CAMK1G; [1],13%
same,%Inh,CAMK1; [1],36%
same,%Inh,CAMK2A,0%
same,%Inh,CAMK2B,0%
same,%Inh,CAMK2D; [1],23%
same,%Inh,CAMK2G; [1],34%
same,%Inh,CAMK4,0%
same,%Inh,CAMKK1,20%
CSc1nn2c(=O)cc(N3CCOCC3)nc2n1Cc1cccc(C(F)(F)F)c1C [GSK2363608],%Inh,BMPR1A; [2],17% and 0%
same,%Inh,BMPR1B,0%
same,%Inh,BMPR2; [2],22% and 0%
same,%Inh,BMX; [2],8% and 0%
same,%Inh,BRAF; [2],0% and 5%
same,%Inh,BRK; [2],0% and 10%
same,%Inh,BRSK1; [2],7% and 4%
same,%Inh,BRSK2; [2],4% and 0%
same,%Inh,BTK,0%
same,%Inh,BUB1; [2],13% and 0%
same,%Inh,CAMK1B; [2],31% and 0%
same,%Inh,CAMK1D; [2],9% and 19%
same,%Inh,CAMK1G; [2],0% and 11%
same,%Inh,CAMK1; [2],1% and 13%
same,%Inh,CAMK2A,0%
same,%Inh,CAMK2B,0%
same,%Inh,CAMK2D; [2],2% and 19%
same,%Inh,CAMK2G; [2],0% and 15%
same,%Inh,CAMK4,0%
same,%Inh,CAMKK1,0%
Cc1ccccc1-n1cnc2c(N)ncnc21 [SKF-97510],%Inh,BMPR1A; [1],0%
same,%Inh,BMPR1B,0%
same,%Inh,BMPR2; [1],0%
same,%Inh,BMX; [1],12%
same,%Inh,BRAF; [1],0%
same,%Inh,BRK; [1],5%
same,%Inh,BRSK1; [1],0%
same,%Inh,BRSK2; [1],0%
same,%Inh,BTK,0%
same,%Inh,BUB1; [1],0%
same,%Inh,CAMK1B; [1],0%
same,%Inh,CAMK1D; [1],5%
same,%Inh,CAMK1G; [1],0%
same,%Inh,CAMK1; [1],0%
same,%Inh,CAMK2A,24%
same,%Inh,CAMK2B,14%
same,%Inh,CAMK2D; [1],4%
same,%Inh,CAMK2G; [1],4%
same,%Inh,CAMK4,0%
same,%Inh,CAMKK1,1%
CCCc1ccc(S(=O)(=O)NC2CCN(c3ccnc(Nc4ccc(F)cc4)n3)C2)cc1 (stereo not shown) [GSK1379715],%Inh,BMPR1A; [1],0%
same,%Inh,BMPR1B,0%
same,%Inh,BMPR2; [1],0%
same,%Inh,BMX; [1],2%
same,%Inh,BRAF; [1],0%
same,%Inh,BRK; [1],0%
same,%Inh,BRSK1; [1],0%
same,%Inh,BRSK2; [1],0%
same,%Inh,BTK,0%
same,%Inh,BUB1; [1],29%
same,%Inh,CAMK1B; [1],6%
same,%Inh,CAMK1D; [1],0%
same,%Inh,CAMK1G; [1],0%
same,%Inh,CAMK1; [1],0%
same,%Inh,CAMK2A,0%
same,%Inh,CAMK2B,0%
same,%Inh,CAMK2D; [1],0%
same,%Inh,CAMK2G; [1],0%
same,%Inh,CAMK4,0%
same,%Inh,CAMKK1,12%
COc1cc2ncnc(Nc3ccc4nc(-c5ccccc5)[nH]c4c3)c2cc1OC.Cl [GW282450],%Inh,BMPR1A; [1],0%
same,%Inh,BMPR1B,0%
same,%Inh,BMPR2; [1],0%
same,%Inh,BMX; [1],10%
same,%Inh,BRAF; [1],0%
same,%Inh,BRK; [1],0%
same,%Inh,BRSK1; [1],0%
same,%Inh,BRSK2; [1],0%
same,%Inh,BTK,0%
same,%Inh,BUB1; [1],6%
same,%Inh,CAMK1B; [1],0%
same,%Inh,CAMK1D; [1],20%
same,%Inh,CAMK1G; [1],0%
same,%Inh,CAMK1; [1],29%
same,%Inh,CAMK2A,0%
same,%Inh,CAMK2B,0%
same,%Inh,CAMK2D; [1],1%
same,%Inh,CAMK2G; [1],24%
same,%Inh,CAMK4,0%
same,%Inh,CAMKK1,11%
